Hit rate of the full screen: of about 310,000 compounds, about 17,000 (5.5%) were called active. Another 11% or so got no clear call; they are omitted. This excerpt belongs to a sample that is enriched for actives. A number with no mark means an inactive call. Calls come from the whole dose curve; as a rule, active = well fitted inhibition curve with a large enough effect; inconclusive = small, poorly fitted or top-dose-only effect, or effect the other way; inactive = no such curve, though single readings can be large or run the other way.
% is set by controls: 0 for no effect and ±100 for the full control effect; potency is the fitted concentration of half-maximal effect.

For the assay, the target named is Nuclear receptor ROR-gamma (Mus musculus) (UniProt P51450). As to the kind of experiment: qHTS for inhibitors of ROR gamma transcriptional activity. Note: nearly all actives have a fitted effect of over 60% in size. As to conditions: Drosophila S2 Gal4-RORgamma UAS-luciferase reporter, 20 h; series mostly up to 53.6 µM; activity change, negative = inhibition: at the top concentration. The essentials: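 ROR gamma transcriptional activity was tracked as Gal4-UAS luciferase output in stably transfected Drosophila Schneider cells, with compound added 1 hr before 700 uM copper sulfate induction and a 20 hr ambient-temperature incubation.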
Chain of Nuclear receptor ROR-gamma (Mus musculus) (P51450 whole entry, looked up, the tested form may be a part): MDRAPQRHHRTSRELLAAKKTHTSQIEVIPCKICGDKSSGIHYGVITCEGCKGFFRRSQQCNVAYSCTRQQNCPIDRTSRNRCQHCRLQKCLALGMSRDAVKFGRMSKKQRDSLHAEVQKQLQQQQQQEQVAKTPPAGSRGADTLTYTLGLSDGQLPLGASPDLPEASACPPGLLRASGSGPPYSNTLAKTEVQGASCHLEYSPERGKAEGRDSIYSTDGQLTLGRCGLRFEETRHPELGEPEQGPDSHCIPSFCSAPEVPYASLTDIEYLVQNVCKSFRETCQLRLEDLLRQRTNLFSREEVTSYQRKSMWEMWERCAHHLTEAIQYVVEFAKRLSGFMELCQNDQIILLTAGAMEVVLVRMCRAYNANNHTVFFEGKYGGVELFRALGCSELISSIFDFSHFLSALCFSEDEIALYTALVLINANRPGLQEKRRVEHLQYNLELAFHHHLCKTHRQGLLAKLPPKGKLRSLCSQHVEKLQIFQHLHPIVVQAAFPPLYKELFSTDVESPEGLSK
(In qHTS, concentration-response curves come from the screen itself.)
As to `COc1ccc(CN2CCN(Cc3ccc(OC)c(OC)c3OC)CC2)cc1`, the “activity change, negative = inhibition” value was -0.466%.
On to `CCOC(=O)c1c(S(=O)(=O)Nc2ccc(CN3CCC(C)CC3)cc2)c(C)n(C)c1C`, for which the “activity change, negative = inhibition” value was -4.59%.
Still for that read-out and setting: the same measure for `CCOC(=O)c1c(NC(=S)Nc2ccccc2)sc2c1CCN(C)C2`: -15.4%.
Take `CCCCn1c(=S)[nH]c2cc(S(=O)(=O)N3CCCCC3)ccc21`: the Potency was 11.2 µM (active).
Turning to `COc1ccc(NC(=S)N2CCCC(CO)C2)c(OC)c1` (stereo unspecified), the “activity change, negative = inhibition” value was 7.55%.
Consider `C/C(=N\NC(=O)Cc1ccc(Cl)cc1)c1ccccn1`, for which the Potency was 0.398 µM (active).
The same measure, in the same setting: the same measure for `c1ccc2sc(NN=C3CCCC3)nc2c1`: 7.94 µM (active).
On to `CCCN1C2CCCC1CC(NC(=O)NC13CC4CC(CC(C4)C1)C3)C2` (stereo unspecified), for which the “activity change, negative = inhibition” value is -25.4%.
Still for that read-out and setting: for `Cc1nnc(N/N=C/c2cccs2)[nH]c1=O` the value was 13.8%; for `CC(CC(=O)N1CCN(c2ccccc2)CC1)S(=O)(=O)c1ccc2c(c1)NC(=O)CS2` (stereo unspecified), 26.3%; for `CCOc1ccc(N2CC(C(=O)NCc3ccccn3)CC2=O)cc1` (stereo unspecified), -0.568%.
`C[C@H](NC(=O)c1nc[nH]c1C(=O)NCC(=O)OC(C)(C)C)C(=O)OCc1ccccc1`: the Potency was 11.2 µM (active).
On to `O=C(CN1C(=O)/C(=C\c2ccccc2F)SC1=S)Nc1nc2ccccc2s1`, for which the Potency is 11.2 µM (active).
As to `CN1CCN(Cc2c(C(=O)N3CCc4ccccc4C3)nc3ccc(Cl)cn23)CC1`, the “activity change, negative = inhibition” value was -0.791%.
As to `Nc1nnn(CC(=O)N/N=C/c2ccccc2)n1`, the “activity change, negative = inhibition” value was 4.37%.
On the same count and under the same terms, for `O=C(Nc1ccc(F)cc1)C(=O)c1cn(CC(=O)N2CCOCC2)c2ccccc12` the value was 26%; for `COc1ccc(-n2ncc3c2CC(C)(C)CC3NC(=O)CCc2c(C)nn(C)c2C)cc1` (stereo unspecified), 17.1%.
On the same count and under the same terms, for `Cc1cccc(C(=O)NCCCN2CCCC2=O)c1` the value was -6.33%; for `COc1ccc(C(=O)NC(C)Cn2nc(C)cc2C)cc1OC1CCN(C(C)=O)CC1` (stereo unspecified), 4.79%.
As for `CCCNC(=O)COc1coc(CN2CCN(Cc3ccccc3)CC2)cc1=O`, the “activity change, negative = inhibition” value is -15.2%.
`O=C(COc1ccc(-n2cnnn2)cc1)Nc1ccccc1Cl`: the “activity change, negative = inhibition” value is -8.26%.
Same read-out and setting: for `Cc1ccc(/C=N/NC(=O)Cn2ccc(C(F)(F)F)n2)o1` the value was 0.733%; for `Cc1ccn(CC(=O)N2N=C(C(F)F)CC2(O)C(F)F)n1` (stereo unspecified), -2.3%.
`COC(=O)c1ccc(CNC(=O)c2ccc3oc(C(C)C)nc3c2)cc1`: the “activity change, negative = inhibition” value was -3.51%.
On the same count and under the same terms, the same measure for `COc1cc(NC(=S)N2CCCC(C)C2)cc(OC)c1OC` (stereo unspecified): -41%; for `Cc1cccc(C)c1N1C(=O)CN(Cc2ccccc2)C1=S`: -9.65%.
Same read-out and setting: for `CCN(C(=O)c1cc([N+](=O)[O-])ccc1NCc1cccnc1)c1ccccc1` the value was 11.5% [at 1.91 µM].
As to `Cn1nnnc1SCC(=O)NNC(=O)c1ccc(Br)cc1`, the “activity change, negative = inhibition” value was -10.6%.
The same measure, in the same setting: for `Cc1sc2ncn(CC(=O)NCCCC(=O)NCc3ccc(F)cc3)c(=O)c2c1C` the value was 3.51%; for `O=C(CCNS(=O)(=O)c1cccs1)N1CCN(c2ccc(F)cc2)CC1`, 1.55%.
Still for that read-out and setting: for `COc1ccc(C(=O)Cc2cnn(-c3ccccc3)c2)c(O)c1` the value was 27.6%.

The values above are taken from PubChem BioAssay AID2551 (National Center for Advancing Translational Sciences (NCATS), 2010).
